Activity calls are given as the source filed them.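 Rule for the calls, unless noted: active = z-score of at least 1.8 in each of two replicates, scored against plate mean and spread of sample wells; inactive = the rest.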

The nature of assay [1]: sensitizers of A549 cells to miR-34 induction, primary screen, imaging, A549 dox-inducible miR-34, nuclei and caspase counts (AID 1347080;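 active = compounds whose cell count with miR-34 switched on is under 0.7 times the count with it off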; note: test concentration not given here). Particulars: A549 miR-34 inducible, Hoechst nuclei count, 48 h.
Assay [2] can be described thus: survival rescue of mitochondrial mutant cells in low glucose, primary screen, MELAS cybrids, Rieske KO mouse fibroblasts, CellTiter-Glo (AID 1508586;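 active = mean z-score across replicates of 1.96 or higher in either the MELAS or the Rieske mutant cell line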;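 note: test concentration not given here; z relative to plate mean and SD of compound and empty wells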). In general terms: ATP-based viability assays read luminescence as a measure of living cells.
Assay [3] in a line: viability rescue of complex I mutant cybrids, primary screen, cell-based, galactose medium, ATP luminescence (AID 1645843).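 Note: positive z means more ATP and so rescue of galactose-driven cybrid death.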 The note with it: complex I mutant cybrid cells, 72 h, stronger effect = higher value.
[4] abbreviates: stronger effect = lower value, cell number ratio, induced over uninduced.
Where [5] appears, read: measured here: relative caspase fold change +Dox/-Dox.
[6] abbreviates: measured here: total cells with miR-34 induction, stronger effect = lower value.
[7] abbreviates: measured here: total cells without miR-34 induction.
[8] abbreviates: MELAS cybrid survival, CellTiter-Glo 48 h, stronger effect = higher value.
Where [9] appears, read: Rieske KO mouse fibroblast survival, CellTiter-Glo 72 h.

In the case of `CN1CCN(NC(=S)Nc2ccc(S(N)(=O)=O)cc2)CC1`, the results for the fold change in assay [1] (setting [4]) and in assay [1] (setting [5]) were 0.87 (inactive) and 0.82, respectively. The cell count in assay [1] (setting [6]) is 8440; in assay [1] (setting [7]) it was 9700. Also, the values for the z-score in assay [2] (setting [8]), in assay [2] (setting [9]) and in assay [3] were -0.739 (inactive), 0.101 and 0.425 (inactive), respectively.

`CCC(C)(C)c1nnc(NC(=O)NCc2ccco2)s1`: the fold change was 0.9 (inactive) in assay [1] (setting [4]) and 1.07 in assay [1] (setting [5]). Besides, the cell count in assay [1] (setting [6]) was 8900; in assay [1] (setting [7]) it was 9890. The values for the z-score in assay [2] (setting [8]), in assay [2] (setting [9]) and in assay [3] were 0.377 (inactive), -0.396 and 3.32 (active), respectively.

`CN(C)Cc1cn(CC2CCN(C(=O)c3ccc4c(c3)OCO4)CC2)nn1`: the fold change in assay [1] (setting [4]) is 0.896 (inactive); in assay [1] (setting [5]), 1.18. Also, the cell count in assay [1] (setting [6]) came to 9300; in assay [1] (setting [7]) it was 10400. The values for the z-score in assay [2] (setting [8]), in assay [2] (setting [9]) and in assay [3] were -0.121 (inactive), -0.477 and -0.48 (inactive), respectively.

In the case of `COc1cc2c(cc1-c1nnc3ccccn13)OCO2`, the fold change in assay [1] (setting [4]) is 0.908 (inactive); in assay [1] (setting [5]), 2.79. Further, the cell count in assay [1] (setting [6]) was found to be 8030; in assay [1] (setting [7]), 8840. For the same compound, the values for the z-score in assay [2] (setting [8]), in assay [2] (setting [9]) and in assay [3] were 0.597 (inactive), -0.284 and -0.465 (inactive), respectively.

As to `CN1CCC(CN(C)Cc2ccc(-c3nc(-c4cccnc4)cc(=O)[nH]3)cc2)CC1`, the figures for the fold change in assay [1] (setting [4]) and in assay [1] (setting [5]) were 0.831 (inactive) and 1.62, respectively. For the same compound, the cell count was 8360 in assay [1] (setting [6]) and 10100 in assay [1] (setting [7]). Further, the z-score in assay [2] (setting [8]) was 0.139 (inactive); in assay [2] (setting [9]), 0.0765; in assay [3], -0.51 (inactive).

For the compound `O=C1CCC(CC(=O)N2CCc3[nH]nc(-c4ccc5c(c4)OCO5)c3C2)N1` (centres undefined), the values for the fold change in assay [1] (setting [4]) and in assay [1] (setting [5]) were 0.953 (inactive) and 1.24, respectively. For the same compound, the figures for the cell count in assay [1] (setting [6]) and in assay [1] (setting [7]) were 9140 and 9600, respectively. The z-score was -0.575 (inactive) in assay [2] (setting [8]), -0.976 in assay [2] (setting [9]) and -0.52 (inactive) in assay [3].

`COc1ccc(C(=O)N2CCN(C(=O)c3ccc4sc(N)nc4c3)CC2)cc1`: the fold change in assay [1] (setting [4]) was 0.916 (inactive); in assay [1] (setting [5]), 0.875. The cell count in assay [1] (setting [6]) came out at 9050; in assay [1] (setting [7]) it was 9880. In addition, the z-score in assay [2] (setting [8]) is -0.342 (inactive); in assay [2] (setting [9]), -0.192; in assay [3] it was -0.575 (inactive).

Take `CC(=O)Nc1nc2c(s1)C(=O)NCCC2`: the fold change in assay [1] (setting [4]) is 0.907 (inactive); in assay [1] (setting [5]), 0.479. Further, the cell count in assay [1] (setting [6]) is 8770; in assay [1] (setting [7]), 9670. Further, the z-score in assay [2] (setting [8]) is 0.0141 (inactive); in assay [2] (setting [9]), -0.403; in assay [3], 0.685 (inactive).

On to `COc1cccc2c(=O)n(Cc3ccc4nonc4c3)cnc12`, for which the fold change was 0.912 (inactive) in assay [1] (setting [4]) and 1.93 in assay [1] (setting [5]). The cell count turned out to be 8180 in assay [1] (setting [6]) and 8980 in assay [1] (setting [7]). For the same compound, the z-score was 0.215 (inactive) in assay [2] (setting [8]), -0.341 in assay [2] (setting [9]) and -0.545 (inactive) in assay [3].

For the compound `COc1ccc2c(c1)CCN(C(=O)Nc1n[nH]c(-c3ccco3)n1)C2`, the fold change in assay [1] (setting [4]) was 0.87 (inactive); in assay [1] (setting [5]), 1.45. In addition, the cell count in assay [1] (setting [6]) is 7950; in assay [1] (setting [7]), 9130. Further, the z-score is 0.18 in assay [2] (setting [8]), 3.56 in assay [2] (setting [9]) and 0.245 (inactive) in assay [3].

In the case of `FC(F)Oc1ccc(-c2nc3c(cnn3Cc3cccs3)[nH]2)cc1`, the values for the fold change in assay [1] (setting [4]) and in assay [1] (setting [5]) were 0.844 (inactive) and 1.61, respectively. Further, the cell count in assay [1] (setting [6]) is 6520; in assay [1] (setting [7]) it was 7720. Further, the figures for the z-score in assay [2] (setting [8]), in assay [2] (setting [9]) and in assay [3] were -0.426, 2.02 and 1.1 (inactive), respectively.

With `Cc1ccc(S(=O)(=O)NCCCOC(=O)Nc2ccncc2)cc1`, the fold change in assay [1] (setting [4]) is 0.881 (inactive); in assay [1] (setting [5]), 0.547. Besides, the cell count turned out to be 7920 in assay [1] (setting [6]) and 8990 in assay [1] (setting [7]). Moreover, the z-score in assay [2] (setting [8]) was 0.675 (inactive); in assay [2] (setting [9]), -0.0111; in assay [3] it was -0.675 (inactive).

Turning to `Cc1nc(C(=O)O)nn1-c1cc(Cl)cc(Cl)c1`, the results for the fold change in assay [1] (setting [4]) and in assay [1] (setting [5]) were 0.931 (inactive) and 0.603, respectively. Further, the cell count came out at 8310 in assay [1] (setting [6]) and 8930 in assay [1] (setting [7]). Moreover, the z-score is -0.498 (inactive) in assay [2] (setting [8]), -0.479 in assay [2] (setting [9]) and 0.61 (inactive) in assay [3].

On to `CCOC(=O)c1c(C)n[nH]c1C`, for which the fold change in assay [1] (setting [4]) was 0.871 (inactive); in assay [1] (setting [5]), 0.655. Besides, the cell count in assay [1] (setting [6]) worked out at 8840; in assay [1] (setting [7]) it was 10200. The z-score was 0.691 (inactive) in assay [2] (setting [8]), -0.58 in assay [2] (setting [9]) and 0.425 (inactive) in assay [3].

With `O=C(O)c1cccc2c(-c3ccccc3)c(-c3ccccc3)[nH]c12`, the figures for the fold change in assay [1] (setting [4]) and in assay [1] (setting [5]) were 0.883 (inactive) and 1.11, respectively. For the same compound, the cell count came to 8700 in assay [1] (setting [6]) and 9850 in assay [1] (setting [7]). For the same compound, the z-score in assay [2] (setting [8]) was -0.38 (inactive); in assay [2] (setting [9]), -0.101; in assay [3], 0.98 (inactive).

On to `CCNc1ncc(-c2cc(C(=O)N(C)CCN(C)C)c3cc(F)ccc3n2)cn1`, for which the fold change was 0.912 (inactive) in assay [1] (setting [4]) and 2.18 in assay [1] (setting [5]). Also, the figures for the cell count in assay [1] (setting [6]) and in assay [1] (setting [7]) were 8760 and 9610, respectively. The results for the z-score in assay [2] (setting [8]), in assay [2] (setting [9]) and in assay [3] were -0.0763 (inactive), -0.44 and -0.56 (inactive), respectively.

For `NC(=O)NC(Cc1ccccc1)C(=O)O` (centres undefined), the fold change in assay [1] (setting [4]) was 0.889 (inactive); in assay [1] (setting [5]), 0.725. For the same compound, the cell count turned out to be 8700 in assay [1] (setting [6]) and 9790 in assay [1] (setting [7]). The z-score in assay [2] (setting [8]) was -0.32 (inactive); in assay [2] (setting [9]), -0.255; in assay [3], 0.66 (inactive).

With `COc1ccc2c(C(=O)N(C)C3CCN(C)C3)cc(-c3cnn(C)c3)nc2c1` (centres undefined), the fold change in assay [1] (setting [4]) was 0.88 (inactive); in assay [1] (setting [5]), 1.02. Moreover, the cell count in assay [1] (setting [6]) was found to be 8530; in assay [1] (setting [7]), 9700. The z-score in assay [2] (setting [8]) was -0.325 (inactive); in assay [2] (setting [9]), -0.194; in assay [3] it was -0.495 (inactive).

With `COc1ccc(C(=O)O)cc1`, the fold change in assay [1] (setting [4]) is 0.947 (inactive); in assay [1] (setting [5]), 0.667. Besides, the cell count in assay [1] (setting [6]) turned out to be 9110; in assay [1] (setting [7]), 9620. Moreover, the z-score in assay [2] (setting [8]) was -0.37 (inactive); in assay [2] (setting [9]) it was -0.0461; in assay [3], -0.635 (inactive).

For the compound `NCC(=O)Nc1ccc(OCc2ccccc2)cc1`, the fold change in assay [1] (setting [4]) was 0.851 (inactive); in assay [1] (setting [5]), 0.248. The cell count in assay [1] (setting [6]) was found to be 8020; in assay [1] (setting [7]) it was 9430. For the same compound, the z-score is 1.42 (inactive) in assay [2] (setting [8]), -0.396 in assay [2] (setting [9]) and -1.35 (inactive) in assay [3].

As for `O=C(O)c1cnn(-c2ccccc2)c1`, the fold change is 0.883 (inactive) in assay [1] (setting [4]) and 0.82 in assay [1] (setting [5]). Besides, the cell count turned out to be 8690 in assay [1] (setting [6]) and 9840 in assay [1] (setting [7]). Besides, the z-score in assay [2] (setting [8]) was -0.738 (inactive); in assay [2] (setting [9]), 0.631; in assay [3], 1.16 (inactive).

For `Cc1nn(C)cc1-c1ccnc(N2CCCN(c3ccccc3)CC2)n1`, the fold change in assay [1] (setting [4]) was 0.823 (inactive); in assay [1] (setting [5]), 0.527. In addition, the values for the cell count in assay [1] (setting [6]) and in assay [1] (setting [7]) were 5610 and 6820, respectively. Further, the figures for the z-score in assay [2] (setting [8]), in assay [2] (setting [9]) and in assay [3] were -1.06, 3.98 and 2.46 (active), respectively.

For the origin of these results see PubChem BioAssay.
